Bioassay records from PubChem BioAssay.
Pf Dd2 inh: inhibitors of Plasmodium falciparum Dd2 growth | P. falciparum Dd2 growth, SYBR Green, 72 h | Potency, µM (doses to about 28.9 µM), for inactives: at the top dose activity, negative = inhibition, actives largely listed as inhibitors | 120,000 tested, 4.3% active; active means well fitted inhibition curve with a large enough effect;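 further: plate controls were DMSO vehicle for no effect and reference drug for full effect; nearly all actives have a fitted effect of over 65% in size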
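Readout: SYBR Green fluorescence, 485 nm excitation, 535 nm emission, after ~16 h lysis at 37C. Before that, Dd2-infected red cells (2.5% hematocrit) grew 72 h with compound, 29 uM top final concentration.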
* marks the source's active call; other numbers are inactive results; i = inactive; [ ] = dose if it differs, or a comment. The entries come from a sample that favours hits as a whole. Potency means the concentration at half of the fitted maximal effect.

SMILES	Pf Dd2 inh
COc1ccc(N(C)C(=O)c2c(C)oc3c2CN(Cc2ccc(F)cc2)CC3)cc1	13µM*
O=C(N[C@H]1CO[C@H]2[C@@H]1OC[C@@H]2n1nnnc1Oc1ccc2c(c1)OCO2)c1ccc(C(F)(F)F)cc1	-23%
CCC1CCc2nc3sc(C(=O)Nc4ccc(F)c(Cl)c4)c(N)c3cc2C1 (stereo unspecified)	-7%
CCn1nccc1C(=O)N1C[C@@H](Oc2ccccc2)C[C@H]1C(=O)NC1CC1	23%
Cn1ccnc1CN1CCN(CC2(O)CNCCOC2)CC1 (stereo unspecified)	24%
COc1ccc(-c2nc(C3CC3)nc3c2CCN(Cc2ccc(C#N)cc2)CC3)cc1	7.9µM*
O=C(Cc1cccc(F)c1)N1CCN(C(=O)c2nnn3c2COC(c2ccccc2)C3)CC1 (stereo unspecified)	i
CCC(=O)N1CCc2cc(Br)cc(S(=O)(=O)N3CCCC(C(=O)N(C)c4ccc(Br)cc4)C3)c21 (stereo unspecified)	8.9µM*
COCCN(CCOC)c1ncnc2c1c(-c1ccccc1)cn2-c1ccc(C)c(Cl)c1	11µM*
O=C(CCCn1c(=O)[nH]c2ccccc2c1=O)N1CCN(c2ccccc2)CC1	10µM*
O=C(N[C@H]1CCCNC1=O)C1=C[C@@H](NC(=O)c2cccnc2)[C@@H](O)[C@H](O)C1	14%[44.1 µM]
CCc1cc(=O)n(CC(=O)N2CCN(c3ccc(F)cc3)CC2)c(N2CCOCC2)n1	i
CC1CCN(CCCNC(=O)CN2C(=O)CSc3ccc(S(=O)(=O)N4CCOCC4)cc32)CC1	6%
COc1ccccc1-c1cc([C@H]2CN3CC[C@H]2C[C@@H]3COC(=O)Nc2ccc(C(C)C)cc2)nc(C)n1	13µM*
Cc1ccc(C2Cn3nnc(C(=O)N4CCN(C(=O)c5ccccn5)CC4)c3CO2)cc1 (stereo unspecified)	i
Cc1oc2c(c1C(=O)N1CCN(c3ccccc3)CC1)CN(Cc1ccc(F)cc1)CC2	11µM*
Cc1nn(-c2ccc(F)cc2)c(Oc2ccc(F)cc2F)c1CCC(=O)N(C)C(C)C	-11%
Cc1csc(Nc2ccc3ncn(Cc4ccccn4)c(=O)c3n2)n1	-21%[44.1 µM]
COCCN1Cc2ccc(Nc3cccnc3)nc2C(C)(C(=O)Nc2cccc(OC)c2)C1 (stereo unspecified)	i
COc1ccc(-c2nn(-c3ccccc3C)cc2CN2CCCOCC2)cc1F	i
CCOc1ccccc1NC(=O)N1c2ccccc2Sc2ccccc21	13µM*
COc1ccc(C(=O)N(C)C2CCc3ccccc32)cc1 (stereo unspecified)	i
COc1cccc(C(=O)Nc2cc3c(cc2C(=O)c2ccc(C)cc2)OCCO3)c1	4%
Cc1nc(-c2cccs2)cc([C@H]2CN3CC[C@H]2C[C@@H]3CNC(=O)c2ccco2)n1	i
Nc1nc(C2CC(N)C2)cc(N2CCC(C(=O)NCc3ccccn3)CC2)n1 (stereo unspecified)	-22%
SMILES	Pf Dd2 inh
CCOC(=O)c1sc(N2C(=O)c3oc4ccc(F)cc4c(=O)c3C2c2cccc(OC)c2)nc1C (stereo unspecified)	-32%
COCCC(=O)N1CCCOCCNC(=O)[C@@H]2CCC[C@@H]21	13%
COCc1cc(CNC(=O)c2cn(C3CCC(N)CC3)nn2)[nH]n1 (stereo unspecified)	8%
CN(Cc1ccccc1)Cc1cn(C[C@H]2CC3CCN2C[C@@H]3C(=O)NCc2ccc(F)cc2)nn1 (stereo partly specified)	10µM*
COc1ccc(C2CC(=O)c3c([nH]c(C(=O)OCc4ccccc4)c3C)C2)cc1OC (stereo unspecified)	-16%
COCCC1(NC(=O)c2ccccc2)CCN(Cc2cn[nH]c2-c2cccs2)CC1	8.9µM*
COc1ccc(CN2C[C@@H]3C(=O)N(Cc4ccc5c(c4)OCO5)C(=O)[C@@H]3C2)cc1OC	-15%
COc1ccc(-c2cnc([C@@H]3COCCN3Cc3ccc(C)cc3)[nH]2)cc1	i
O=C(c1nc(-c2ccc(Cl)cc2)c2ccccn12)N1CCOCC1	-21%[44.1 µM]
COc1cc2c(cc1Oc1ccccc1)NC(=O)C21CCN(Cc2ccccn2)CC1	-12%[44.1 µM]
CC(C)(C)CN1CCOC[C@H]1c1ncc(-c2ccc(Cl)cc2)[nH]1	-3%[44.1 µM]
COc1ccc(C2Cn3nnc(-c4nc(-c5cccc(C(F)(F)F)c5)no4)c3CO2)cc1 (stereo unspecified)	i
COc1ccc(-c2nc(C3CC3)nc3c2CCN(Cc2cncs2)CC3)cc1	10µM*
Cc1noc(C)c1Cc1ccc(C(=O)N2[C@H]3CC[C@@H]2c2cnc(-c4ccccc4)nc2C3)o1	0.63µM*
Cc1cc(-n2nnnc2N2CCN(C(=O)Nc3ccc(C)c(F)c3)CC2)ccc1F	5µM*
CCNC(=O)CCc1c(C)nn(-c2ccccc2)c1Oc1ccccc1F	i
COc1nc2c(cc1CNC(=O)C1CC1(C)C)C(=O)N(C1CCCC1)C2 (stereo unspecified)	-17%
CCCn1c(C)cnc1CC1CCCN(S(C)(=O)=O)C1 (stereo unspecified)	-4%
CCOC(=O)c1ccccc1NC(=O)NC(C)c1c(-n2cccc2)sc(C)c1C (stereo unspecified)	11µM*
COc1cccc(CCC(=O)NCCC2CCN(C(=O)Nc3ccc(C)cc3)CC2)c1	i
COc1ccc(NC(=O)c2c(C)oc3ccn(Cc4cccc(F)c4)c(=O)c23)cc1F	-17%
COCc1nc(C2CCCN(C(=O)c3ccncc3)C2)no1 (stereo unspecified)	12%
O=C(CC1CCOCC1)N1CCN(Cc2cccc(F)c2)CC1	48%
COc1ccc(-c2n[nH]c3c2CC(=O)N(CCOc2ccccc2)C3)cc1F	-16%[44.1 µM]
Cc1cnc(C2CC2)n1C1CCN(C(=O)NC(C)C)CC1	-14%
SMILES	Pf Dd2 inh
Cc1ccc(-n2c(C3CCN(C(=O)c4ccc(C(C)(C)C)cc4)CC3)n[nH]c2=O)cc1	4.5µM*
CC1(c2noc(-c3ccccn3)n2)CCN(C(=O)CCC(=O)N2CC(=O)Nc3ccccc32)CC1	-17%
O=C(Nc1ccccc1)N1CCn2c(nn(-c3ccc(F)cc3)c2=O)C1	-28%
Cc1ccc(S(=O)(=O)N(C)CC2CCOC2)cc1F (stereo unspecified)	21%[5.79 µM]
CC1CCN(CCCNC(=O)CN2C(=O)CSc3ccc(S(=O)(=O)N4CCC(C)CC4)cc32)CC1	8.9µM*
CCOC(=O)c1c(NC(=O)c2cc3ccccc3c(=O)o2)sc2c1CCC(C)C2 (stereo unspecified)	34%
CCC(=O)N1CCc2cc(Br)cc(S(=O)(=O)N3CCCC(C(=O)Nc4ccc(CC)cc4)C3)c21 (stereo unspecified)	i
O=C(CN1CCN(c2ccc(Cl)cc2)CC1)Nc1ccc(Cl)c(C(F)(F)F)c1	25%
COc1ccc(Cl)cc1NC(=O)N1CCC(OC2CCN(S(C)(=O)=O)CC2)CC1	18%
COc1ccc(N2CCN(C(=O)c3cc(S(=O)(=O)N4CCCCCC4)cn3C)CC2)cc1	-20%
O=C(Nc1ccc(Cl)cc1)c1cnn2c1NC(c1ccccc1)=CC2c1ccccc1 (stereo unspecified)	3.2µM*
Cc1ccc(NC(=O)N2CCc3c(c4ccccc4n3C)C2)cc1C	-18%
O=C(NC1CC1)[C@@H]1CN(Cc2cc(F)c(F)cc2F)C[C@H]1CO	-22%
Cc1cccc(NC(=O)CSc2nc3ccccc3c3nc(CCn4cncc4C)nn23)c1	10µM*
COc1ccc(C(=O)N[C@H]2CC[C@]3(C)CCC([C@H](C)C(=O)NCc4ccccc4OC)[C@H](O)[C@H]3[C@@H]2C)cc1 (stereo partly specified)	i
N#Cc1ccccc1S(=O)(=O)N[C@H]1CO[C@H]2[C@@H]1OC[C@@H]2n1nnnc1-c1ccc2c(c1)OCO2	-15%
Cc1ccc(CN(C)C(C)c2cccs2)cc1 (stereo unspecified)	-13%[44.1 µM]
CCn1c(=O)n(-c2ccc3c(c2)OCO3)c2nc(-c3cccc(OC)c3OC)nc(C(N)=O)c21	6%
CC(=O)Nc1ccc(CN2CCCC23Cc2ccccc2CNC3=O)cc1 (stereo unspecified)	-1%
Cc1cc(C(=O)Nc2ccc([C@H]3OCC(=O)N(C)[C@@H]3CO)cc2)n(C)n1	-5%[44.1 µM]
